From paper PMC7862700, “An all-to-all approach to the identification of sequence-specific readers for epigenetic DNA modifications on cytosine”

What was measured:
Assay in all cases: DAPPL (digital affinity profiling via proximity ligation, sequencing); 10 mM Tris-HCl pH 7.5, 50 mM NaCl, 1 mM DTT, 4% glycerol, room temperature, 30 min; GST-TFs on glutathione beads, 16-mer random dsDNA library, 0.1% formaldehyde crosslink after washing; high values mean tight binding
Conditions in all cases: protein: recombinant; tags: N-terminal GST; dsDNA, one strand shown
FLI1 = target: T1, FLI1 (Homo sapiens, UniProt Q01543 1-452)
T1 sequence: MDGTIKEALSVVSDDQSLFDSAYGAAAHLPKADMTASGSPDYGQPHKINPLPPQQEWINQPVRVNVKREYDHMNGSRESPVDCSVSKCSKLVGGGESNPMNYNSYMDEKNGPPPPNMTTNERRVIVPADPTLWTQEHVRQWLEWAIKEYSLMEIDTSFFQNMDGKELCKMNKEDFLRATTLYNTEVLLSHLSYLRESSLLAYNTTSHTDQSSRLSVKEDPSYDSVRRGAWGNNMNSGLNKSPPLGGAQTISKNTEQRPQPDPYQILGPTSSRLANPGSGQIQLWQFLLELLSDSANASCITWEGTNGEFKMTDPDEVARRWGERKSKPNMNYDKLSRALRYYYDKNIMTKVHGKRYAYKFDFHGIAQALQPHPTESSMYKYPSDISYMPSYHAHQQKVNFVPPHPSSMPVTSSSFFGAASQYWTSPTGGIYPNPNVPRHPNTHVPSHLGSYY
Procedure, shortened: (§1)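 Beads coated with glutathione captured GST-fused human transcription factors that had been expressed in yeast, and the factors were then given DNA barcodes and pooled with a tag-only sample. The pools were incubated with 200 nmole of a random double-stranded 16-mer DNA library in Tris/NaCl/DTT/glycerol buffer for 30 min at room temperature, washed, crosslinked with 0.1% formaldehyde and proximity-ligated with BsaI/T4 ligase at 37 °C for 1 h. PCR amplification and Illumina NextSeq500 sequencing came last. Binding signal is each hexamer's read frequency for a factor divided by its frequency for the tag-only sample.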

ELK1 = target: T2, ELK1 (Homo sapiens, UniProt P19419 1-428)
T2 sequence: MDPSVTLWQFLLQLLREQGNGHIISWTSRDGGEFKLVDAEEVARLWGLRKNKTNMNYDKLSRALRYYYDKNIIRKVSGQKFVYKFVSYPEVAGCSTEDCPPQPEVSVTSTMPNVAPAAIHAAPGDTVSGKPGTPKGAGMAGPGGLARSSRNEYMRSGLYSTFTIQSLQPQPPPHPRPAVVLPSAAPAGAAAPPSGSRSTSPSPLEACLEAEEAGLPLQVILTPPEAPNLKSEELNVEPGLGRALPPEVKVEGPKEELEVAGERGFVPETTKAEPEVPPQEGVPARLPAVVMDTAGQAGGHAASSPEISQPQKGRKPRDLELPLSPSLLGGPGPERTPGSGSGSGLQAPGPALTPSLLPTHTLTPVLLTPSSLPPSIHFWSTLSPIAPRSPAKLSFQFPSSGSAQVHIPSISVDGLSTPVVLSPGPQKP
Procedure, shortened: as §1

GABPA = target: T3, GABPA (Homo sapiens, UniProt Q06546 1-454)
T3 sequence: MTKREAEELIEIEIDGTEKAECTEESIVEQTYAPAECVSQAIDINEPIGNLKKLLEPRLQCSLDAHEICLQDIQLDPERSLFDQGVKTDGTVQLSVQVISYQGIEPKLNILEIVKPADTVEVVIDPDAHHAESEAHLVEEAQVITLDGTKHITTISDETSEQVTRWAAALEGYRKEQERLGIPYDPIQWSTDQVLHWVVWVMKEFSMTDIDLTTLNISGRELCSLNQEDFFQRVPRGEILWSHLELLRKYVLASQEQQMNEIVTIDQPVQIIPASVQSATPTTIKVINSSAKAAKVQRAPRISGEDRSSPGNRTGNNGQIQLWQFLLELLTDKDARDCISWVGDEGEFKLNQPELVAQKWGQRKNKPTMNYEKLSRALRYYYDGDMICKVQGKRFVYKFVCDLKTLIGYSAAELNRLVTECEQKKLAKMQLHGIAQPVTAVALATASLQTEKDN
Procedure, shortened: as §1

ERG = target: T4, ERG (Homo sapiens, UniProt P11308 1-479)
T4 sequence: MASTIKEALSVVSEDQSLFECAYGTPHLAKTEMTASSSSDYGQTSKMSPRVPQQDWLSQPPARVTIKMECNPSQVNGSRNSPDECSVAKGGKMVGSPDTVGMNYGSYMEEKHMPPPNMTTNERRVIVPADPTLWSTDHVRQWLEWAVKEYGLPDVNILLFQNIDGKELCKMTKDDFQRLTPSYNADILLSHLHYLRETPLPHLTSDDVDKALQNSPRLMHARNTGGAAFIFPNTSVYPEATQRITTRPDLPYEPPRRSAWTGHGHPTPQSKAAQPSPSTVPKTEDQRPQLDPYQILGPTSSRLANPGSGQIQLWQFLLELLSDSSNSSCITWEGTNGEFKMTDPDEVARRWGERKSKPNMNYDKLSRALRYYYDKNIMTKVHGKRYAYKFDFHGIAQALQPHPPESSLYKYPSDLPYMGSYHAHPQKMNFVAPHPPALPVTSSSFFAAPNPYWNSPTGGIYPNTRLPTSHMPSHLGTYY
Procedure, shortened: as §1

ELF1 = ELF1 (Homo sapiens, UniProt P32519 1-619)
ELF1, sequence (P32519 whole entry): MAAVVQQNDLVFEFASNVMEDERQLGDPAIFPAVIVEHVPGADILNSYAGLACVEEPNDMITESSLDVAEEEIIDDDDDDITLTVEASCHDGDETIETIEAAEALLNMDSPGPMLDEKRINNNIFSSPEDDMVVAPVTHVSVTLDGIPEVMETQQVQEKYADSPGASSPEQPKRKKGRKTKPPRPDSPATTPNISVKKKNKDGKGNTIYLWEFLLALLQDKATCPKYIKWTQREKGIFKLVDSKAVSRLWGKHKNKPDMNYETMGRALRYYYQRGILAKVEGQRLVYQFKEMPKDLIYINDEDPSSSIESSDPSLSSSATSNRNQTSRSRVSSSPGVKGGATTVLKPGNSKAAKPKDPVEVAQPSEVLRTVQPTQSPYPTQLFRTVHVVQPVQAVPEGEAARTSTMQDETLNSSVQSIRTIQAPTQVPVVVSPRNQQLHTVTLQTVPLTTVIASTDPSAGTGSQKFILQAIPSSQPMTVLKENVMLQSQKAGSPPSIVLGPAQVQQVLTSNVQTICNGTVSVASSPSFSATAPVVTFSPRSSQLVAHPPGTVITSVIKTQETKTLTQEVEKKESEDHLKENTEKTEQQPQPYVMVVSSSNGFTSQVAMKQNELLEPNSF
Procedure, shortened: as §1

EHF = target: T5, EHF (Homo sapiens, UniProt Q9NZC4 1-300)
T5 sequence: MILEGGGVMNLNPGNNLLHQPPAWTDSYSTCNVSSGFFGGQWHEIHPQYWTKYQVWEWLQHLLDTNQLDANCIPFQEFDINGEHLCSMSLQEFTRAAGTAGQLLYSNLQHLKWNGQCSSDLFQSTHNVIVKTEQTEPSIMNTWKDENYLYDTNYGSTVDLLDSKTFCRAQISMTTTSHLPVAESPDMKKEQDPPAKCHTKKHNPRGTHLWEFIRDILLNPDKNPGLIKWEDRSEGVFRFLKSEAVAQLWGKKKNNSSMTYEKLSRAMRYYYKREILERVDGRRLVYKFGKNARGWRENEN
Procedure, shortened: as §1

SPI1 = SPI1 (Homo sapiens, UniProt P17947 1-270)
Procedure, shortened: as §1

SPIB = SPIB (Homo sapiens, UniProt Q01892 1-262)
SPIB, sequence (Q01892 whole entry): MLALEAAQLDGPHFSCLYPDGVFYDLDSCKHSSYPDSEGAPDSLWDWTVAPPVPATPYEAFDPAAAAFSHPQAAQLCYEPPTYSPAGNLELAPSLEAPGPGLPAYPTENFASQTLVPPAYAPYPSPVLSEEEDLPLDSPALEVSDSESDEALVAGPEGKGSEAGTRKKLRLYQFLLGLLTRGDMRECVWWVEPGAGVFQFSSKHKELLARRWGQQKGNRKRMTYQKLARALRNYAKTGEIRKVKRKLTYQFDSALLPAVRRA
Procedure, shortened: as §1

ELK3 = target: T6, ELK3 (Homo sapiens, UniProt P41970 1-407)
T6 sequence: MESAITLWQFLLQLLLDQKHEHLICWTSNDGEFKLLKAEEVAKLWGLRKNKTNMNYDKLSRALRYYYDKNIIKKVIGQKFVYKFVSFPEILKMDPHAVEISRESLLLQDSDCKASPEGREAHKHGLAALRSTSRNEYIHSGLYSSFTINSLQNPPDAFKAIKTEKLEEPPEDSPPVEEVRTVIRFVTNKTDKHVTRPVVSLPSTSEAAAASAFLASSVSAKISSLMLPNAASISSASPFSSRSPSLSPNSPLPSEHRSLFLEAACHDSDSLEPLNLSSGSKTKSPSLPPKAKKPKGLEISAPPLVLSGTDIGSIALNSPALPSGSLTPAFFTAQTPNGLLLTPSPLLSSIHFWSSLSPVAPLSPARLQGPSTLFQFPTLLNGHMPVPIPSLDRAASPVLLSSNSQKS
Procedure, shortened: as §1

FEV = target: T7, FEV (Homo sapiens, UniProt Q99581 1-238)
T7 sequence: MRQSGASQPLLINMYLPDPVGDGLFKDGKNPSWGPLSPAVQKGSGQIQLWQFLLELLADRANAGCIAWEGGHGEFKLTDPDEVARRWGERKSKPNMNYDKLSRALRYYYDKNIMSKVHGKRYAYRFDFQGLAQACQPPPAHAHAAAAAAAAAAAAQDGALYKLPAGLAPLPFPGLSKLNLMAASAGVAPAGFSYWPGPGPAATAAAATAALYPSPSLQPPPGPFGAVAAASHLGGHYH
Procedure, shortened: as §1

ETV5 = ETV5 (Homo sapiens, UniProt P41161 1-510)
ETV5, sequence (P41161 whole entry): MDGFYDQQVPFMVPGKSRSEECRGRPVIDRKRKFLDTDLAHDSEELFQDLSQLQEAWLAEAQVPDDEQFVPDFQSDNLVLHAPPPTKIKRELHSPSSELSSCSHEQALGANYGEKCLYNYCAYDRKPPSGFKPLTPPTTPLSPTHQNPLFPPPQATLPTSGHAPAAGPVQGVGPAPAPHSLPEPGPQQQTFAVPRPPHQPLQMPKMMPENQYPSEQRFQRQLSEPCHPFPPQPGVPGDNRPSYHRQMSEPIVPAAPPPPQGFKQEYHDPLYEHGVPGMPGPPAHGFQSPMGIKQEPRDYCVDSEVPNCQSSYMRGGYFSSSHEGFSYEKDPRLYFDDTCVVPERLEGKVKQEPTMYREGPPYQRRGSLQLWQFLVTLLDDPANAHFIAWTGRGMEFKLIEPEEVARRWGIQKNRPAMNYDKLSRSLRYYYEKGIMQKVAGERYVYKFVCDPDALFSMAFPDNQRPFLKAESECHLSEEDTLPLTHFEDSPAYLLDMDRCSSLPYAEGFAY
Procedure, shortened: as §1

SPIC = target: T8, SPIC (Homo sapiens, UniProt Q8N5J4 1-248)
T8 sequence: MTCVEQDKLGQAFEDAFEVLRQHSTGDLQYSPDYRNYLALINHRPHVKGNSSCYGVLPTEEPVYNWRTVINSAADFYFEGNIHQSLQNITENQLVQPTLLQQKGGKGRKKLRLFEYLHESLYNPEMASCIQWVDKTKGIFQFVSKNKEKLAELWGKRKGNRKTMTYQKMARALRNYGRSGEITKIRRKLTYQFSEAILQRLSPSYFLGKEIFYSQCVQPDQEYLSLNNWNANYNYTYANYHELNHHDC
Procedure, shortened: as §1

ELF4 = ELF4 (Homo sapiens, UniProt Q99607 1-663)
ELF4, sequence (Q99607 whole entry): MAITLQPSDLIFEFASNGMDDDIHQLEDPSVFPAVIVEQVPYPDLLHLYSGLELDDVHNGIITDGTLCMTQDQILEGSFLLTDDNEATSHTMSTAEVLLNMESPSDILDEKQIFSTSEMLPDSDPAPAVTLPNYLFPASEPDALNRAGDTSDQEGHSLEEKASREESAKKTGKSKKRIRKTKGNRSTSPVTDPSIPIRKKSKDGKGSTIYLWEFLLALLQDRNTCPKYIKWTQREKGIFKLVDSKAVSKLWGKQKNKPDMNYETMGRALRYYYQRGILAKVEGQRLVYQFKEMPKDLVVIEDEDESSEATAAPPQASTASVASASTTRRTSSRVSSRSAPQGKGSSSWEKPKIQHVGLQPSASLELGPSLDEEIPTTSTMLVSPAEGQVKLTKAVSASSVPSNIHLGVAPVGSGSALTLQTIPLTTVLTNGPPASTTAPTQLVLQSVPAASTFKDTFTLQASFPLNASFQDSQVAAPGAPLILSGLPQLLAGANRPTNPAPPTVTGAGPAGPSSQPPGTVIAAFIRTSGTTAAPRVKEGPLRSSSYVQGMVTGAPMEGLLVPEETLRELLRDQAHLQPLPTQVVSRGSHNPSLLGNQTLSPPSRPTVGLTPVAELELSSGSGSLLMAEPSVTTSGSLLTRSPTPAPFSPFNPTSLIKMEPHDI
Procedure, shortened: as §1

ELK4 = target: T9, ELK4 (Homo sapiens, UniProt P28324-2 1-405)
T9 sequence: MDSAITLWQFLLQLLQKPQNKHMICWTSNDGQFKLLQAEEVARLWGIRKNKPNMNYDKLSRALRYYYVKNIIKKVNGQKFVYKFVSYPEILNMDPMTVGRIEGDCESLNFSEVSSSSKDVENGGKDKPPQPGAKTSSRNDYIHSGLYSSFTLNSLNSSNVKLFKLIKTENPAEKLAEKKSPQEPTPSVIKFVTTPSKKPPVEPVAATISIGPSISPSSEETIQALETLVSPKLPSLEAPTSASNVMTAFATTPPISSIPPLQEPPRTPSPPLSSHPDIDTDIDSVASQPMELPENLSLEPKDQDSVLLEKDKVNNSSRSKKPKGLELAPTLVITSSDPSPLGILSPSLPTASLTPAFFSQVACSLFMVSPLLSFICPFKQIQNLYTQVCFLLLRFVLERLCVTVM
Procedure, shortened: as §1

ETV2 = target: T10, ETV2 (Homo sapiens, UniProt O00321 1-342)
T10 sequence: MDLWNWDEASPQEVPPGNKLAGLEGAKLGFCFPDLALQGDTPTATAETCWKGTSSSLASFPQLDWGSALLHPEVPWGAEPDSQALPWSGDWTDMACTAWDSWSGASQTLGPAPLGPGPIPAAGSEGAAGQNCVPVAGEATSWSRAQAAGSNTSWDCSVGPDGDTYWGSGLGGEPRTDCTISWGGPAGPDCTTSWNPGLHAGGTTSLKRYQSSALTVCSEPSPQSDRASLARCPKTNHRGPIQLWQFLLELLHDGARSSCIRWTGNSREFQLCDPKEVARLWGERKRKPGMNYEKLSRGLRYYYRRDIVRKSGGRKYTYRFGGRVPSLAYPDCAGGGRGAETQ
Procedure, shortened: as §1

ELF3 = target: T11, ELF3 (Homo sapiens, UniProt P78545 1-371)
T11 sequence: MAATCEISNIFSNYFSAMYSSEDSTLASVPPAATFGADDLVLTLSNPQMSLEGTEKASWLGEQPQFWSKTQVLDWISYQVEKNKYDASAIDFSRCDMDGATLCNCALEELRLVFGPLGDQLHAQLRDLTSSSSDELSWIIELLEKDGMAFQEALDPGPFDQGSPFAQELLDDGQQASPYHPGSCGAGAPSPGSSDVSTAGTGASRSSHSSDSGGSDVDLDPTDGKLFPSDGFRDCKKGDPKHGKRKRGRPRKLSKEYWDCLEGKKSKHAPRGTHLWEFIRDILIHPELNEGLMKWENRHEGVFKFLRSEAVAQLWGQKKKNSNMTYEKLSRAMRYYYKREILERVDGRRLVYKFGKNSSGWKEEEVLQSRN
Procedure, shortened: as §1

ETV1 = ETV1 (Homo sapiens, UniProt P50549 1-477)
ETV1, sequence (P50549 whole entry): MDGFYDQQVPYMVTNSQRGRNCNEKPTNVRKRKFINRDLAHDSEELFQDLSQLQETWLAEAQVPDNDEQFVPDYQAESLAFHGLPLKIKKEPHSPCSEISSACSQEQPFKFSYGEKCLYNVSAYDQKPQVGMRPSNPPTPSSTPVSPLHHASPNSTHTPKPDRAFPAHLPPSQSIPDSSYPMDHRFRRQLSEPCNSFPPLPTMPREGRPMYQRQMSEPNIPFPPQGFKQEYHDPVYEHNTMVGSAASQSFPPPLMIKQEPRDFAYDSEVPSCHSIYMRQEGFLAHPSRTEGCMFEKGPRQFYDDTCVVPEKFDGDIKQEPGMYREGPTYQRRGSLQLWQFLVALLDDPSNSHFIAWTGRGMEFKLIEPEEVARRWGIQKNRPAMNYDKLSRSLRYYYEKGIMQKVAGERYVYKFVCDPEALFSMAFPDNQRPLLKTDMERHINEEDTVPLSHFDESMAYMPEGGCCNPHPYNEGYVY
Procedure, shortened: as §1

Question: Which results are given for GCACGC?
Answer: binding signal (FLI1): 1.03 fold enrichment (6-mer frequency, TF over GST control); binding signal (ELK1): 1.09 fold enrichment (6-mer frequency, TF over GST control); binding signal (GABPA): 1.14 fold enrichment (6-mer frequency, TF over GST control); binding signal (ERG): 1.03 fold enrichment (6-mer frequency, TF over GST control); binding signal (ELF1): 1.15 fold enrichment (6-mer frequency, TF over GST control); binding signal (EHF): 1.15 fold enrichment (6-mer frequency, TF over GST control); binding signal (SPI1): 1.12 fold enrichment (6-mer frequency, TF over GST control); binding signal (SPIB): 1.19 fold enrichment (6-mer frequency, TF over GST control); binding signal (ELK3): 1.09 fold enrichment (6-mer frequency, TF over GST control); binding signal (FEV): 1.08 fold enrichment (6-mer frequency, TF over GST control); binding signal (ETV5): 1.04 fold enrichment (6-mer frequency, TF over GST control); binding signal (SPIC): 1.06 fold enrichment (6-mer frequency, TF over GST control); binding signal (ELF4): 1.11 fold enrichment (6-mer frequency, TF over GST control); binding signal (ELK4): 1.05 fold enrichment (6-mer frequency, TF over GST control); binding signal (ETV2): 1.18 fold enrichment (6-mer frequency, TF over GST control); binding signal (ELF3): 1.13 fold enrichment (6-mer frequency, TF over GST control); binding signal (ETV1): 1.16 fold enrichment (6-mer frequency, TF over GST control)
